Reference: PubChem BioAssay (EPA / NIEHS)
Inconclusive results are not listed. Active and inactive are the calls of the source. How the source made its calls, unless noted: active means hit-call score of the fitted dose curve at least 0.9, where 1 is the maximum; inactive means score below 0.9.

Columns and labels:
[1] = target: CCAAT/enhancer-binding protein beta (Homo sapiens) (UniProt P17676); test: ATG_C_EBP_CIS: Attagene CIS-FACTORIAL HepG2 Assay for human CCAAT/Enhancer Binding Protein (C/EBP) beta (AID 2282927); settings: HepG2 Attagene cis-factorial transcription factor reporter; actives raise or lower the signal
Sequence of CCAAT/enhancer-binding protein beta (Homo sapiens) (P17676 whole entry, looked up): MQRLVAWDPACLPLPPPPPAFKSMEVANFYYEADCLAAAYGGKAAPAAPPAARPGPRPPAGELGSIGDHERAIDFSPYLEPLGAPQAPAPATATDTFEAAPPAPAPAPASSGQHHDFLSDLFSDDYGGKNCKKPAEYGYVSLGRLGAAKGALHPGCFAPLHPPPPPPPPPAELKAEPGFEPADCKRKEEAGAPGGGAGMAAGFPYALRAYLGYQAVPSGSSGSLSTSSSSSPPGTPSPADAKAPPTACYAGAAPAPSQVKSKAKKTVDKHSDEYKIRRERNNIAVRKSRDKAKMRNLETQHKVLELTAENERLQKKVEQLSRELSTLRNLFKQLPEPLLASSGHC
Summary of the method: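 HepG2, transient MRTU transfection, 24 h treatment. RT-PCR plus CE fluorescence; DMSO negative control, bidirectional fit.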

[2] = target: Aryl hydrocarbon receptor (Homo sapiens) (UniProt P35869); test: ATG_Ahr_CIS: Attagene CIS-FACTORIAL HepG2 Assay for human Aryl Hydrocarbon Receptor (Ahr) (AID 2282930); settings: HepG2 AhR cis-factorial reporter transcription; actives raise or lower the signal
Sequence of Aryl hydrocarbon receptor (Homo sapiens) (P35869 whole entry, looked up): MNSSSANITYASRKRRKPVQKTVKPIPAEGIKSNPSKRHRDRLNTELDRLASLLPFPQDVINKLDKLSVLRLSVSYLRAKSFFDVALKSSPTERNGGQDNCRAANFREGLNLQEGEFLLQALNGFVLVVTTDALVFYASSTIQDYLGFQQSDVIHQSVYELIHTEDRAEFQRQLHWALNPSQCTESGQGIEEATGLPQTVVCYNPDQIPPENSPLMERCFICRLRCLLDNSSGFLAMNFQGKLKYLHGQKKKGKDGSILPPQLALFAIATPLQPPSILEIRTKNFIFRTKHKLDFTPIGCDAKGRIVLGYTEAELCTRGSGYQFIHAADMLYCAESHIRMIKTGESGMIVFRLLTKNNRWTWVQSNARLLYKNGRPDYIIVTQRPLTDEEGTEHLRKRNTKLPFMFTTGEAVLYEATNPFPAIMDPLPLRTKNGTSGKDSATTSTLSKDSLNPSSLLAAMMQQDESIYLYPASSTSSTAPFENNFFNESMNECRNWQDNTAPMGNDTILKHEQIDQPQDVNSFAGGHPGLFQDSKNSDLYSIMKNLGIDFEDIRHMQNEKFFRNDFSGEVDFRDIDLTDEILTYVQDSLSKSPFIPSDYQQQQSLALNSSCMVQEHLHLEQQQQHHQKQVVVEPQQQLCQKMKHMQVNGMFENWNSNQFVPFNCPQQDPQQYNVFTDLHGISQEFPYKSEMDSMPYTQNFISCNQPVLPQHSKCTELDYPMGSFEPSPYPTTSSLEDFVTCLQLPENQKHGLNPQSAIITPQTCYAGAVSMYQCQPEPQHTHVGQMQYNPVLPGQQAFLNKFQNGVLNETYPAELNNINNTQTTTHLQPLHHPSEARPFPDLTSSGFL
Summary of the method: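 Endogenous factor activity is tracked through cis-promoter reporter units transfected into HepG2 cells. Transcript levels at 24 h are read by fluorescent RT-PCR and capillary electrophoresis, with activity in either direction scored relative to DMSO.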

[3] = target: Hypoxia-inducible factor 1-alpha (Homo sapiens) (UniProt Q16665); test: ATG_HIF1a_CIS: Attagene CIS-FACTORIAL HepG2 Assay for human Hypoxia Inducible Factor 1 (HIF1A) (AID 2282951); settings: HepG2 Attagene cis-factorial HIF1a reporter transcription; actives raise or lower the signal
Sequence of Hypoxia-inducible factor 1-alpha (Homo sapiens) (Q16665 whole entry, looked up): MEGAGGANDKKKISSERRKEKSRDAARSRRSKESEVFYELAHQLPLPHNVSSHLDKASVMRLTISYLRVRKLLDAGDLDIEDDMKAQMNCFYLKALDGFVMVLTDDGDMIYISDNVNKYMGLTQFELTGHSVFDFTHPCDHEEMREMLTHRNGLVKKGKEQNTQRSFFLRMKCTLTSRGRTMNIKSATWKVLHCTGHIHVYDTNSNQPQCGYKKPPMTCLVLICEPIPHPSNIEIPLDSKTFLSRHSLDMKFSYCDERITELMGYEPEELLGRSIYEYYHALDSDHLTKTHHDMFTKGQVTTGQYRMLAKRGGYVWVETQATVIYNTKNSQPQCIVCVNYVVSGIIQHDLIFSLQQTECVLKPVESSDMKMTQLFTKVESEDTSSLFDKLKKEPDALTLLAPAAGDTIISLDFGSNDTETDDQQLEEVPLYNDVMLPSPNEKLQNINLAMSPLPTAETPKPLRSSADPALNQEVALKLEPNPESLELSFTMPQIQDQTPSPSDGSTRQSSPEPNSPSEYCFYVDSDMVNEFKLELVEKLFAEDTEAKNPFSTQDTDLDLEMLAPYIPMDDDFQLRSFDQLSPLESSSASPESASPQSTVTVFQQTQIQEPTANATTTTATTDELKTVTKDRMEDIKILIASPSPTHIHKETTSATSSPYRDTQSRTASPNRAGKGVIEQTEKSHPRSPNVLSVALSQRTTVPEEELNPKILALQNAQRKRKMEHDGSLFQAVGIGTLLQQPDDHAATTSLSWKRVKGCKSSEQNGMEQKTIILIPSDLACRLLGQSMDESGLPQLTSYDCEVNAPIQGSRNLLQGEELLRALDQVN
Summary of the method: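 Activity is fitted in both directions relative to DMSO. Reporter transcripts are read by RT-PCR, fluorescent primer extension and capillary electrophoresis after 24 h chemical treatment. The cells are HepG2 carrying transiently transfected cis-element-driven reporter units responding to endogenous factors.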

[4] = target: Hepatocyte nuclear factor 6 (Homo sapiens) (UniProt Q9UBC0); test: ATG_HNF6_CIS: Attagene CIS-FACTORIAL HepG2 Assay for human Hepatocyte Nuclear Factor 6 (HNF6) (AID 2282952); settings: HepG2 Attagene cis-factorial HNF6 reporter transcription; actives raise or lower the signal
Sequence of Hepatocyte nuclear factor 6 (Homo sapiens) (Q9UBC0 whole entry, looked up): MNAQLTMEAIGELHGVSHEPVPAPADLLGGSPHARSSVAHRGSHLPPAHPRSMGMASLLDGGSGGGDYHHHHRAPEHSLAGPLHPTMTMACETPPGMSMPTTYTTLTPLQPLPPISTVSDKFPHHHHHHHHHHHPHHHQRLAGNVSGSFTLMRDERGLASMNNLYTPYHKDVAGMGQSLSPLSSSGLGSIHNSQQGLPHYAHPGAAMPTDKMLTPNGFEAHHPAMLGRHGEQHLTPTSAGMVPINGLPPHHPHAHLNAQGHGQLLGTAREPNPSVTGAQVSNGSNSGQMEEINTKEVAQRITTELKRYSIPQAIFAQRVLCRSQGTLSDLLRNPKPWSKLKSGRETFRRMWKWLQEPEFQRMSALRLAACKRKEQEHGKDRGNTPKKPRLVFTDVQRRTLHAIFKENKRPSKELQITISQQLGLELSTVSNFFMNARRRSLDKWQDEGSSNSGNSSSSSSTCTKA
Summary of the method: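 Activity values derive from bidirectional fitting against DMSO of reporter mRNA levels, measured by capillary electrophoresis of labelled RT-PCR products from HepG2 cells exposed 24 h.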

[5] = target: Heat shock factor protein 1 (Homo sapiens) (UniProt Q00613); test: ATG_HSE_CIS: Attagene CIS-FACTORIAL HepG2 Assay for human Heat Shock Transcription Factor 1 (HSE) (AID 2282953); settings: HepG2 HSE cis-reporter, Attagene RNA transcription; actives raise or lower the signal
Sequence of Heat shock factor protein 1 (Homo sapiens) (Q00613 whole entry, looked up): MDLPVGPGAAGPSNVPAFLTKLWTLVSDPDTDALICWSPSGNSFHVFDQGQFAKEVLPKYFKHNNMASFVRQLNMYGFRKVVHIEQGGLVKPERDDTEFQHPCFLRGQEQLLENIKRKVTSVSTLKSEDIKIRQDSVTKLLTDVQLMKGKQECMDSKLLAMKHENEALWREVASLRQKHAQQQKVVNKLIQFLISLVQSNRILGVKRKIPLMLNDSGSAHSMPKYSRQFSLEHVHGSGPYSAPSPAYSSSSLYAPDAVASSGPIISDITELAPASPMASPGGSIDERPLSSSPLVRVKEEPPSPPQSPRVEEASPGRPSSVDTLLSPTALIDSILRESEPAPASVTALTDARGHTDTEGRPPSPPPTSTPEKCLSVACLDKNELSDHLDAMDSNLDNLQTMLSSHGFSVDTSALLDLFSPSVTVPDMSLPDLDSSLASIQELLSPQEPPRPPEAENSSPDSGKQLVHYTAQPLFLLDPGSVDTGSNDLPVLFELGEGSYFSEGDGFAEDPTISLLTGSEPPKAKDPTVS
Summary of the method: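 Endogenous transcription factor activity in transiently transfected HepG2, read as reporter mRNA by RT-PCR with fluorescent capillary electrophoresis after 24 h. Gain or loss of signal fitted versus DMSO baseline.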

[6] = ATG_RORE_CIS: Attagene CIS-FACTORIAL HepG2 Assay for human RAR-related Orphan Receptor Element (RORE) (AID 2282959); settings: HepG2 Attagene cis-factorial RORE reporter, mRNA; actives raise or lower the signal
Summary of the method: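 RORE reporter transcripts reflecting endogenous factor activity were read after 24 h compound exposure of transfected HepG2 cells, using reverse transcription, PCR, fluorescent labelling and capillary electrophoresis sizing. Gain or loss fitted against DMSO.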

[7] = ATG_TA_CIS: Attagene CIS-FACTORIAL HepG2 Assay for human TA Basal Promoter (AID 2282964); settings: HepG2 Attagene CIS-factorial TA basal promoter reporter; actives raise or lower the signal
Summary of the method: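 Background-control readout: TA basal promoter reporter mRNA, fitted in both directions relative to DMSO. Measured by RT-PCR and capillary electrophoresis 24 hours after treating HepG2 human liver cells transiently carrying multiplexed cis-regulated reporter constructs.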

[8] = ATG_TCF_b_cat_CIS: Attagene CIS-FACTORIAL HepG2 Assay for human T-Cell-Factor with beta-catenin (TCF/b-cat) (AID 2282965); settings: HepG2 TCF/beta-catenin cis-reporter transcription, actives raise or lower the signal
Summary of the method: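 Cells of the HepG2 line carry transiently transfected reporter units whose promoters respond to endogenous factors. Twenty-four hours post-dosing, reporter mRNA induction is measured by fluorescent RT-PCR and capillary electrophoresis, with DMSO as baseline.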

[9] = ATG_TGFb_CIS: Attagene CIS-FACTORIAL HepG2 Assay for human Transforming Growth Factor (TGF) (AID 2282967); settings: HepG2 Attagene CIS TGFb reporter, mRNA transcription; actives raise or lower the signal
Summary of the method: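 Endogenous TGFB1-linked transcription factor activity read as reporter mRNA via RT-PCR and capillary electrophoresis, 24 h after dosing transiently transfected HepG2 cells. Gain or loss of signal fitted relative to DMSO.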

[10] = ATG_VDRE_CIS: Attagene CIS-FACTORIAL HepG2 Assay for human Vitamin D Receptor Element (VDRE) (AID 2282968); settings: HepG2 VDRE cis-reporter transcription, actives raise or lower the signal
Summary of the method: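 Transient MRTU transfection of HepG2, 24 h compound exposure. Readout: reporter transcripts via RT-PCR and capillary electrophoresis, fluorescence. Bidirectional fit vs DMSO.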

[11] = ATG_M_32_TRANS: Attagene TRANS-FACTORIAL HepG2 Assay for M32 Transcription Factor (Internal Marker) (AID 2282984; active means hit-call score of the fitted dose curve at least 0.9, where 1 is the maximum;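 further: transcript level of a background control reporter unit measured by RT-PCR and capillary electrophoresis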); settings: HepG2 Attagene TRANS M32 internal marker reporter
Summary of the method: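 Read-out: fluorescent reporter cDNA fragments resolved by capillary electrophoresis after RT-PCR of total RNA. Transfected HepG2 cells were exposed to chemical for 24 h. Activity scored in the positive direction relative to DMSO.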

[12] = target: Transcriptional activator Myb (Homo sapiens) (UniProt P10242); test: ATG_Myb_CIS: Attagene CIS-FACTORIAL HepG2 Assay for human Myeloblastosis (Myb) Proto-Oncogene Transcription Factor (AID 2282986); settings: HepG2 Attagene CIS-FACTORIAL Myb reporter transcription; actives raise or lower the signal
Sequence of Transcriptional activator Myb (Homo sapiens) (P10242 whole entry, looked up): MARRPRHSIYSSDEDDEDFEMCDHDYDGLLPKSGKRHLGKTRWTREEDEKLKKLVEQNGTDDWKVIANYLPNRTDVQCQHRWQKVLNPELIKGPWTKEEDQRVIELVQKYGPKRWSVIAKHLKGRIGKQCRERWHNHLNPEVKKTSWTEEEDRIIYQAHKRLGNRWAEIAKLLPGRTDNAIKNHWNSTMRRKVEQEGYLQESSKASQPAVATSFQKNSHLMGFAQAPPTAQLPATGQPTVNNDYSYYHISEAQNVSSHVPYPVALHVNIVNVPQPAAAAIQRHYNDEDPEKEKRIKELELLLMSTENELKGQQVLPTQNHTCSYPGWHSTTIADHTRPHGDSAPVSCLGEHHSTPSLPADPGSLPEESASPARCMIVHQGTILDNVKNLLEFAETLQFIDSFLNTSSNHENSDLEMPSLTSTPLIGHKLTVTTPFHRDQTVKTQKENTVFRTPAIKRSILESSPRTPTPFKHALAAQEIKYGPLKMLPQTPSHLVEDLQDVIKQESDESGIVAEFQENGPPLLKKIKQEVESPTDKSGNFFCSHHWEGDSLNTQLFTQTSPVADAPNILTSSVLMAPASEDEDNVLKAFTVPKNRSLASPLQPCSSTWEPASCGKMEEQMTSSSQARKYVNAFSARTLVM
Summary of the method: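 Reporter mRNA is quantified by RT-PCR and capillary electrophoresis 24 h after dosing HepG2 cells transfected with cis-regulated reporter units, which track endogenous transcription factor activity. Gain and loss of signal are fitted versus DMSO baseline.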

[13] = target: Myc proto-oncogene protein (Homo sapiens) (UniProt P01106); test: ATG_Myc_CIS: Attagene CIS-FACTORIAL HepG2 Assay for human Myelocytomatosis (Myc) Proto-Oncogene Transcription Factor (AID 2282990); settings: HepG2, Attagene cis-reporter transcription factor activity; actives raise or lower the signal
Sequence of Myc proto-oncogene protein (Homo sapiens) (P01106 whole entry, looked up, the tested form may be a part): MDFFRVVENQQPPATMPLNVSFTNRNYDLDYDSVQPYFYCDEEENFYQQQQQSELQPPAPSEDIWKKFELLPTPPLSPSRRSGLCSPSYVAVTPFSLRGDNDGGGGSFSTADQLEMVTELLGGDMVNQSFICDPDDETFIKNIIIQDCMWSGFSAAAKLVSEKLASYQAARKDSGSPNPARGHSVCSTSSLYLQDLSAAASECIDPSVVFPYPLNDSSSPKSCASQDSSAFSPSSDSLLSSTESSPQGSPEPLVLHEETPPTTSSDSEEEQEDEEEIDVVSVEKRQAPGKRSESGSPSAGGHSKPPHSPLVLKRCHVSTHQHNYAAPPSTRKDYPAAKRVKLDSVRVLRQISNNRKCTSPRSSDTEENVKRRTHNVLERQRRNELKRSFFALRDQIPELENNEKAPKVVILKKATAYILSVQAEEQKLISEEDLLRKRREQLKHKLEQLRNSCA
Summary of the method: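 Fluorescence intensity of reporter-specific cDNA fragments, separated by capillary electrophoresis, gives the signal. Transfected HepG2 cells carrying cis-promoter reporter constructs are incubated with compound for 24 h; DMSO serves as baseline.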

[14] = ATG_NF_kB_CIS: Attagene CIS-FACTORIAL HepG2 Assay for human Nuclear Factor Kappa B (NF-kB) (AID 2282991); settings: HepG2 Attagene cis-factorial NF-kB reporter mRNA; actives raise or lower the signal
Summary of the method: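 Readout is reporter transcript level, gain or loss versus DMSO, measured 24 h post-dose via RT-PCR, fluorescent labelling and capillary electrophoresis. Human HepG2 liver cells carried transiently transfected CIS reporter constructs reflecting endogenous factors.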

[15] = ATG_NRF2_ARE_CIS: Attagene CIS-FACTORIAL HepG2 Assay for human Nuclear Factor Erythroid 2 Related Factor 2 (NFR2) response to Antioxidant Response Elements (ARE) (AID 2282992); settings: HepG2 Attagene ARE/NRF2 reporter, transcription factor activity; actives raise or lower the signal
Summary of the method: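 Endogenous transcription factor activity read out as reporter transcript levels (RT-PCR plus capillary electrophoresis, fluorescence) in transiently transfected HepG2 cells. Measured at 24 h after dosing; gain or loss of signal fitted versus DMSO.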

[16] = ATG_Oct_MLP_CIS: Attagene CIS-FACTORIAL HepG2 Assay for human Octamer-Binding Transcription Factor (Oct) (AID 2282993); settings: HepG2 Attagene cis-factorial Oct reporter, mRNA; actives raise or lower the signal
Summary of the method: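 Readout is reporter transcript level from RT-PCR with fluorescent primer extension and capillary electrophoresis, fitted in both directions against DMSO. Transfected HepG2 reporter units report endogenous factor activity after 24 h dosing.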

[17] = target: Cellular tumor antigen p53 (Homo sapiens) (UniProt P04637); test: ATG_p53_CIS: Attagene CIS-FACTORIAL HepG2 Assay for human p53 Transcription Factor (AID 2282994); settings: HepG2 p53 cis-element reporter, Attagene mRNA; actives raise or lower the signal
Sequence of Cellular tumor antigen p53 (Homo sapiens) (P04637 whole entry, looked up): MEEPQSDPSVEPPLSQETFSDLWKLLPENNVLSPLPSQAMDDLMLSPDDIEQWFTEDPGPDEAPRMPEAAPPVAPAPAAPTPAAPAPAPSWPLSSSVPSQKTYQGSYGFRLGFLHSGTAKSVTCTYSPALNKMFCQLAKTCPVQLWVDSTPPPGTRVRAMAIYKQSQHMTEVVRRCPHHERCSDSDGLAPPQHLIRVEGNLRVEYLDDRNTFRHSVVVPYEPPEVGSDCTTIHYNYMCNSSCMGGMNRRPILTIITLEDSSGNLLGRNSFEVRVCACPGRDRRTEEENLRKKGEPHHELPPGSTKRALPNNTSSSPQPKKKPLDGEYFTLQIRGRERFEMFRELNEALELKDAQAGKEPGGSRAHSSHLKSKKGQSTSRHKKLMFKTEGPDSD
Summary of the method: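 Endogenous p53 activity read in transiently transfected HepG2 from a cis-element-driven reporter transcript after 24 h exposure. RNA reverse-transcribed, PCR-amplified, fluorescently labelled and sized by capillary electrophoresis; gain or loss fitted against DMSO baseline.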

[18] = ATG_XTT_Cytotoxicity: Cytotoxicity Assessment in the Attagene TRANS-FACTORIAL HepG2 Assay (AID 2283584; active means hit-call score of the fitted dose curve at least 0.9, where 1 is the maximum)
Summary of the method: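 HepG2 human liver cells, transiently transfected with multiple GAL4-UAS reporter units, were dosed and read at 24 h by XTT as cell number. Loss of signal was fitted relative to DMSO negative control baseline.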

[19] = ATG_TAL_CIS: Attagene CIS-FACTORIAL HepG2 Assay for human TAL Basal Promoter (AID 2282966); settings: HepG2 Attagene cis-factorial TAL promoter reporter; actives raise or lower the signal;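 further: background control endpoint measuring basal TAL promoter reporter mRNA not a specific factor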
Summary of the method: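 Transiently transfected HepG2 (cis-regulated reporter units), 24 h treatment, mRNA read by fluorescent CE after RT-PCR; bidirectional fit, DMSO baseline.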

[20] = ATG_CMV_CIS: Attagene CIS-FACTORIAL HepG2 Assay for human CMV (Internal Marker) (AID 2282928); settings: HepG2 CMV promoter reporter, transcription factor profiling; actives raise or lower the signal;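 further: endpoint acts as a background internal control marker rather than a target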
Summary of the method: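 Bidirectional fits against DMSO are applied to reporter mRNA, read by RT-PCR with capillary electrophoresis, from HepG2 cells exposed 24 h. The endpoint serves as an internal CMV background marker within the cis-factorial reporter panel.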

Measured: AC50

[CH3][Sn]([CH3])([Cl])[Cl]
active: [5] 114 µM | [15] 63.8 µM
not listed: [17] | [18] | [19] | [20]
inactive: all other assays above

CC(C)CCCCCCCOC(=O)c1ccccc1C(=O)OCCCCCCCC(C)C
not listed: [14] | [19] | [20]
inactive: all other assays above

CC[N+](=O)[O-]
not listed: [11] | [18] | [20]
inactive: all other assays above

c1ccc(Nc2ccc3ccccc3c2)cc1
active: [15] 37 µM
not listed: [2] | [10] | [18] | [20]
inactive: all other assays above

CCOC(=O)NC(=S)Nc1ccccc1NC(=S)NC(=O)OCC
active: [15] 5.19 µM
not listed: [1] | [19]
inactive: all other assays above

c1ccc2c(c1)CCCC2
not listed: [20]
inactive: all other assays above

CNC(=O)Oc1cc(C)c(SC)c(C)c1
active: [20] 17.4 µM | [10] 51.8 µM | [16] 68.7 µM
not listed: [1] | [11] | [18]
inactive: all other assays above

CCOP(=O)(OCC)Oc1ccc([N+](=O)[O-])cc1
not listed: [1] | [4]
inactive: all other assays above
